Rab9 prom act: Rab9 promoter activation. Huh7 Rab9 promoter-luciferase reporter, luminescence, 24 h. Potency, µM (highest dose often 9.22 µM), for inactives: top-dose activation, negative = inhibition, hits mostly activators. hit rate 2.8% among 320,000. AID 485297; further: % of control where 0% means no effect; nearly all actives have a fitted effect of over 60% in size
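Steps: seed 1500 Huh7 Rab9-luc cells per well, rest 2 h at 37 °C; add compound in DMSO; incubate 24 h; add luciferase reagent, 10 min ambient; read luminescence.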
ELG1 genotox: induces genotoxicity in HEK293T cells with luciferase-tagged ELG1; HEK293T ELG1-luciferase reporter, luminescence, 16 h; Potency, µM (series often up to 46 µM), inactives show at the highest dose activity change, positive = activation, hits mostly activators; hit rate 1.3% among 330,000; AID 504466; further: % of control where 0% means no effect; nearly all actives have a fitted effect of over 60% in size
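HEK293T cells expressing luciferase-tagged ELG1 were treated with compound or DMSO for 16 hr at 37°C. Luciferase activity was then read after 30 min with ONE-Glo at room temperature; rising signal flags genetic stress.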
SMN2 splice enh: enhancers of SMN2 splice variant expression. HEK293 SMN2-luciferase splicing reporter, luminescence, 30-36 h. hit rate 2.8% among 210,000. Potency, µM (series often up to 46.1 µM), for the others: at the highest dose activity change, positive = activation, most hits filed as activators; further: % of control where 0% means no effect; nearly all actives have a fitted effect of over 55% in size
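qHTS luciferase splicing reporter: luminescence rises when SMN2 exon 7 is included in transfected HEK293 cells. Compound exposure lasted 30-36 h at 37C, with 4.5 mM final sodium butyrate as control, followed by a ONE-Glo read.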
NPC1 prom act: activates the NPC1 promoter; Huh7 NPC1 promoter luciferase reporter, 24 h; Potency, µM (titrated, usually from 9.22 µM), inactives show top-dose activation, usual class: activators; hit rate 2.4% among 320,000; AID 485313; further: % of control where 0% means no effect; nearly all actives have a fitted effect of over 60% in size
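Luciferase expression driven by the NPC1 promoter was measured in stably transfected Huh7 cells after a 24 h compound incubation, using a luciferase reagent and a luminescence read.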
p53 reactivation: mutant p53 re-activation in reporter cells | H1299 p53-A138V BP100-luciferase reporter, luminescence, 24 h | Potency, µM (top dose mostly 92.2 µM), for the others: at the top dose activity change, positive = activation, hits mostly activators | hit rate 0.063% among 320,000; further: % of control where 0% means no effect; nearly all actives have a fitted effect of over 45% in size
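p53-null H1299 cells stably carrying temperature-sensitive p53-A138V and a BP100-luciferase reporter were pinned with compounds (4-point, 1:5 series) and held 24 hrs at 37 deg C. Luminescence was read 10 min after detection reagent.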
FLuc modulator: firefly luciferase modulation, counter-screen for miR-21 project; P08659; purified FLuc, Km substrates, luminescence inhibition; Potency, µM (series often up to 57.5 µM), for inactives: top-dose activity change, negative = inhibition, hits mostly inhibitors; hit rate 6.9% among 360,000; AID 588342;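 further: plate controls were vehicle for no effect and reference inhibitor for full effect; nearly all actives have a fitted effect of over 55% in size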
Target sequence (P08659 whole entry, looked up): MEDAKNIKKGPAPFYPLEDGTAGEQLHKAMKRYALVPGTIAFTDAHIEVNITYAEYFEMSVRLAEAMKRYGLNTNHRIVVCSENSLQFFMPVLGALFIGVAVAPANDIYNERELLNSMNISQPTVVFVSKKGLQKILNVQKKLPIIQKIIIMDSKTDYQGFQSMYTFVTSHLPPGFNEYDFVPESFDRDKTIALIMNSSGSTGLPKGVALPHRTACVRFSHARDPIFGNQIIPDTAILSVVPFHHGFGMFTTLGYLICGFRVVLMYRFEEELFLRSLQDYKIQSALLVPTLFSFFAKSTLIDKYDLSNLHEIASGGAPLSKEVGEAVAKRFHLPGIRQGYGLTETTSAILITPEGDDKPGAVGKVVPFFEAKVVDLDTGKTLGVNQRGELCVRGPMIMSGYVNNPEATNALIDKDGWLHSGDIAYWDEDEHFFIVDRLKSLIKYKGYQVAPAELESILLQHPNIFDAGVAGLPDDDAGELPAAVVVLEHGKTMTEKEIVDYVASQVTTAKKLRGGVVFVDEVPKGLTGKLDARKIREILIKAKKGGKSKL
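Biochemical qHTS of compounds, final roughly 60 µM downward over six points, against 10 nM purified firefly luciferase using Km concentrations of substrates (10 uM D-luciferin, 10 uM ATP) in Tris acetate pH 7.5 buffer; luminescence output.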
Starred values were filed as active, the others as inactive; u = inconclusive; x = no result given; [ ] = dose if it differs, or a comment. Most compounds without a hit are left out; they make up all but 7.3% or so of the library. The call rests on the fitted dose curve; in most records, active means well fitted curve in the direction sought with a large enough effect; inconclusive means small, poorly fitted or top-dose-only effect, or another doubt; inactive means no such curve, though single readings can be large; an effect the other way counts as inactive or inconclusive. Potency means the concentration at half of the fitted maximal effect.

SMILES	Rab9 prom act	ELG1 genotox	SMN2 splice enh	NPC1 prom act	p53 reactivation	FLuc modulator
COc1ccc(CCNC(=O)C(=O)NCC(c2cccs2)S(=O)(=O)c2cccs2)cc1 (configuration not stated)	x	x	x	x	x	2.9%
Cc1cc(/C=C2/C(=O)NN(c3ccccc3)C2=O)c(C)n1-c1ccc(O)cc1	2.51µM*	u	-77.5%	u	17.9%	0.151µM*
COc1ncc2nc(C)c(=O)n(C[C@H]3CCCO3)c2n1	x	x	-1.0%	x	x	x
CCOc1ccc(-c2csc(/C(C#N)=C\c3ccc(O)c([N+](=O)[O-])c3)n2)cc1	-1.9%	-10.4%	-92.8%	-5.1%	21.8%	4.26µM*
N=c1n(CCO)c2ccccc2n1Cc1ccccc1F	x	x	-14.1%	x	x	0.0%
Cn1cc(Cl)c(C(=O)Nc2nc3ccc([N+](=O)[O-])cc3s2)n1	u	5.4%	x	u	-1.0%	1.2µM*
COc1cccc(/C=C2\SC(=S)N(c3cccnc3)C2=O)c1OC	-3.9%	-0.4%	10.1%	-1.4%	7.2%	2.39µM*
CCCOc1ccccc1C(=O)N1CCCCC1CCN1CCCCC1 (configuration not stated)	x	x	-6.0%	x	x	-0.3%
CC(=O)Nc1ccc(NC(=O)C(=O)c2cn(CC(=O)N3CCCC3)c3ccccc23)cc1	-0.1%	-5.9%	x	7.4%	0.3%	-12.6%
Cc1cc2[nH]c(=O)c(=O)[nH]c2cc1S(=O)(=O)Nc1ccccc1F	6.9%	-6.9%	x	-3.8%	3.8%	-3.9%
COc1cc(C(C)=O)ccc1COc1ccc(C(=O)OCC(N)=O)cc1OC	-1.8%	3.0%	-35.7%	-0.4%	-22.3%	12µM*
CCN(CC)c1ccc(N=Cc2ccc([N+](=O)[O-])o2)cc1	22.0%	-2.0%	-14.7%	14.1%	-18.0%	6.75µM*
CCC(=O)Nc1cccc(-c2nc3ccc(C)cc3o2)c1	4.47µM*	u	x	2.82µM*	u	2.39µM*
CC(=C\c1ccco1)/C=C1/SC(=S)N(CC(=O)O)C1=O	16.0%	4.5%	x	1.5%	14.1%	16.9µM*
CCOc1ccc(-c2cc(N3C(=O)Nc4ccccc4N3O)on2)cc1	15.6%	2.0%	16.0%	15.0%	-2.2%	2.39µM*
OC(Cc1ccccc1)(Cc1ccccc1)c1ccccc1	x	x	-6.6%[9.22 µM]	x	x	x
O=C1CCC/C(=N/NC(=O)c2sc3ccccc3c2Cl)C1	u	11.6%	x	u	5.3%	15.1µM*
CN(C)c1ccc(/C=N/NC(=O)c2ccc3nc[nH]c3c2)cc1	17.8%	8.6%	x	3.4%	2.7%	13.5µM*
CC(C)c1ccc(/C=C2\SC(N3CCCC3)=NC2=O)cc1	-1.4%	6.0%	-20.5%	1.3%	-7.3%	u
Cc1[nH]n(C(N)=S)c(=O)c1N=Nc1cccc(Cl)c1	u	u	x	u	u	5.36µM*
CCC(=C(CC)c1ccc(O)cc1)c1ccc(O)cc1	x	x	-24.2%[20.6 µM]	x	x	x
CCCCOc1ccc(C(=O)N/C(=C\c2ccc(Br)cc2)C(=O)NC2CCCCC2)cc1	x	x	4.0%	x	x	-4.5%
NCC(=O)N[C@H](CO)C(=O)O	x	x	-3.5%[9.22 µM]	x	x	x
CC(C)(C)OC(=O)N1CCC(c2c(C(=O)NCc3ccco3)cnn2-c2ccccc2Cl)CC1	x	x	x	x	x	5.0%
CC1CCc2sc(C(=O)NN)cc2C1 (configuration not stated)	7.4%	-3.6%	x	4.6%	13.9%	u
SMILES	Rab9 prom act	ELG1 genotox	SMN2 splice enh	NPC1 prom act	p53 reactivation	FLuc modulator
O=C1CCC=C1C(O)c1ccccc1 (configuration not stated)	x	x	-5.9%	x	x	x
CCC(NC(=O)c1[nH]c(C)c(C(C)=O)c1C)c1ccc(Br)cc1 (configuration not stated)	-3.6%	-5.6%	x	5.3%	2.1%	0.7%
O=C(O)[C@@H]1CS[C@@]2(CCCN(Cc3ccccc3)C2)N1	x	x	2.4%[9.22 µM]	x	x	x
O=C(COC(=O)C12CC3CC(CC(C3)C1)C2)NCCCc1ccccc1	-1.4%	1.1%	u	-5.7%	0.9%	3.2%
Cc1cc(C)nc(NS(=O)(=O)c2ccc(NC(=O)CN3C(=O)c4ccccc4C3=O)cc2)n1	-1.9%	0.2%	-9.6%	2.2%	3.7%	3.2%
Cc1cc(OCc2nc(-c3cccnc3)no2)c(C)cc1Br	11.9%	13.1%	-3.2%	11.4%	0.2%	6.4%
CCc1ccccc1Nc1nc(N)nc(COC(=O)c2cccn2C)n1	u	u	u	u	u	-29.2%
O=C(O)CCC(=O)Nc1ccccc1C(=O)NCCc1ccccc1	u	u	u	u	u	19µM*
COc1cccc([C@@H]2Oc3ccc(OC)cc3C(=O)[C@H]2OC(=O)NCc2ccc3c(c2)OCO3)c1	u	u	13.2%	-2.4%	29.0%	6.01µM*
O=C(/C=C/c1cccs1)N1CCc2ccccc21	3.98µM*	1.84µM*	2.82µM*	3.98µM*	u	0.477µM*
Brc1ccc(/C=N/Nc2nc3ccccc3o2)cc1	1.12µM*	u	x	1.58µM*	u	1.51µM*
O=C(Cc1ccccc1[N+](=O)[O-])NCc1ccc(Cl)cc1	u	u	20µM*	u	u	16.9µM*
Cc1ccc(CC(=O)OC(C)C(=O)NC2CCCCC2C)cc1C (configuration not stated)	-4.3%	-5.3%	x	-2.4%	-0.2%	0.0%
Cc1cc(C(=O)N/N=C/C=C/c2ccccc2)c(C)o1	0.3%	2.5%	-6.4%	0.8%	-0.7%	u
CC(=O)Nc1ccc2nc(NC(=O)CS(=O)(=O)c3ccccc3)sc2c1	-7.6%	1.5%	x	2.4%	6.8%	u
CCN1C(=O)c2cccc3c(S(=O)(=O)Nc4ccccn4)ccc1c23	-3.3%	20.6µM*	u	-5.3%	-4.4%	-0.1%
Cc1ccc(S(=O)(=O)c2cnc(SCC(=O)Nc3cc(C)cc(C)c3)nc2N)cc1	x	x	x	x	x	-9.4%
CSc1ccccc1C(=O)N1CCCC(CCC(=O)NCc2ccc(F)c(F)c2)C1 (configuration not stated)	0.1%	-1.0%	x	0.2%	-6.0%	0.9%
COc1ccc(CCNC(=O)CCc2c(C)nc3cc(-c4ccccc4OC)nn3c2C)c(OC)c1	x	x	-2.3%	x	x	-14.6%
Cn1cccc1C(=O)NCC1COc2ccccc2O1 (configuration not stated)	3.16µM*	16.1%	x	u	26.2%	2.2%
CCOC(=O)Nc1nnc(-c2ccc(OC)cc2)s1	u	u	17.8%	20.8%	7.8%	4.78µM*
CCc1c(C)sc(NC(=O)c2ccoc2C)c1C(N)=O	20.2%	8.3%	x	19.6%	-9.2%	10.7µM*
CCc1cc2c(=O)c(-c3nc4ccccc4[nH]3)coc2cc1OC(=O)N1CCOCC1	3.1%	-2.0%	-34.8%	1.7%	0.2%	u
